Bioassay records deposited in PubChem by several laboratories.
BJeLR viability – BJeLR cell viability loss; BJeLR (HRASV12) viability, CellTiter-Glo ATP luminescence, 48 h; 300,000 compounds, 0.17% hits; inhibition, % (test concentration not listed); in the data active = inhibition above about 50%
MazF activator – MazEF (E. coli) toxin RNase activation. P0AE70. FAM/BHQ RNA-DNA oligo cleavage fluorescence, 5 h. activation, % at 20 µM. 350,000 compounds, 0.32% hits. AID 504720; in the data active = activation above about 50%
Target sequence (P0AE70 whole entry, looked up): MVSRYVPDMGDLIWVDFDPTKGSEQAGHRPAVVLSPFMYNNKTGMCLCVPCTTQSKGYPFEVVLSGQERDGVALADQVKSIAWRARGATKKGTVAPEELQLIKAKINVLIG
SARS 3CLpro inh – SARS-CoV 3CLpro protease inhibition; P0C6X7; AID 1706; inhibition, % at 6 µM; recombinant SARS-CoV 3CLpro, quenched FRET peptide cleavage; 290,000 compounds, 0.14% hits; in the data active = inhibition above about 12%
DUSP3 inh – blocks human VHR1 dual specificity phosphatase | P51452 | recombinant VHR phosphatase, pNPP absorbance | inhibition, % at 13.3 µM | 290,000 compounds, 0.52% hits | AID 1654; in the data active = inhibition above about 50%
Target sequence (P51452 whole entry, looked up): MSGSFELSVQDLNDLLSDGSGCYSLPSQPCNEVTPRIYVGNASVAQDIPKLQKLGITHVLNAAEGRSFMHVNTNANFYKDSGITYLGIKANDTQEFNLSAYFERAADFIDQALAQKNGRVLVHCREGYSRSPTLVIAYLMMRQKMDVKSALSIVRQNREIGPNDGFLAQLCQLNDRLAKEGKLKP
CCHF vOTU inh-1 – CCHFV vOTU protease inhibition; inhibition, % at 11.5 µM; Pep-AMC fluorescence; AID 651958; 370,000 compounds, 0.55% hits
CCHF vOTU inh-2 – CCHFV vOTU protease inhibition, confirmation; shares compounds with CCHF vOTU inh-1; Recombinant CCHFV vOTU, Pep-AMC fluorescence; inhibition, % at 11.5 µM; 1,900 compounds, 17% hits
A number is an active result; . = inactive; / = no result shown; ! = a repeat was not active. A selection: hits, their analogues and other compounds. The true share with any hit is near 1.4%. Rule as the data show it, unless noted: active = inhibition above about 30%; inactive = the rest.

SMILES	BJeLR viability	MazF activator	SARS 3CLpro inh	DUSP3 inh	CCHF vOTU inh-1	CCHF vOTU inh-2
Cc1ccc(-n2nc3c(=O)n(CCCC(=O)NCc4ccc(C)o4)nc(C)c3c2C)cc1	.	.	.	.	.	/
CC1(C(=O)NS(=O)(=O)c2cccc(F)c2)CCN1C(=O)C1CCCCC1 (stereo not drawn)	/	/	/	/	34	.
COc1cc2c(cc1NCc1ccccn1)oc1ccccc12	.	.	.	.	30	.
COc1cc(N)c2ncccc2c1OC	/	.	/	/	40	.
O=C1C(Cc2ccccc2)Nc2ncnc(N3CCN(c4ccccc4)CC3)c2N1Cc1ccccc1 (stereo not drawn)	.	.	/	/	.	/
O=C1C=C(Nc2ccccc2)c2ccccc2C1=O	.	.	.	.	55	73
COc1cccc(N2CCN(CC(=O)NCc3ccco3)CC2)c1	/	/	/	/	.	/
COc1cc(NCCCCCCN)c2ncccc2c1OC	/	.	/	/	102	94
CCN(CC)C(=O)[C@H]1C[C@H](CC(=O)NCc2cccc(C(F)(F)F)c2)C(=O)N2CCc3c([nH]c4ccc(Cl)cc34)[C@]12C	/	.	/	/	32	.
O=C(O)c1ccc(NC2=C(n3nnc4ccccc43)C(=O)c3ccccc3C2=O)cc1	.	.	.	.	87	89
O=Nc1ccc(NOC(=O)c2ccccc2Br)cc1	.	.	.	.	.	/
Cc1ccc(-n2c(COc3ccccc3)nnc2SCC(=O)Nc2ccc3c(c2)OCO3)cc1	/	/	/	/	.	/
O=C(CN1C(=O)CCSc2ccccc21)Nc1ccc(Cl)cc1	/	/	/	/	.	/
Cc1cc(C)c(S(=O)(=O)NCC(c2ccco2)N2CCc3ccccc3C2)c(C)c1 (stereo not drawn)	.	.	/	/	30	.
C#CCNC(=O)C[C@H]1C[C@@]2(C(=O)OC)C(=C[C@H](C3CCCC3)O[C@@H]2C)N(CCC2=CCCCC2)C1=O	/	/	/	/	.	/
N#Cc1ccc(Cn2ccc3ccc(-c4ccc5ccn(C(=O)C6CC6)c5c4)cc32)cc1	/	/	/	/	.	/
CN(Cc1ccccc1)C(=O)OCc1cn(Cc2ccccc2C(F)(F)F)nn1	/	/	/	/	.	/
CCOc1ccc(NC(=O)c2ccccc2NS(=O)(=O)c2ccc(F)cc2)c([N+](=O)[O-])c1	.	.	.	.	30	.
CCOc1cc(C=NN2CCN(Cc3ccc(C)cc3)CC2)ccc1O	/	/	/	/	.	/
COC(=O)/C(=C/Nc1ccc(O)cc1)[N+](=O)[O-]	.	.	.	.	93	.
CCCCCCn1c(=O)n2n(c1=O)[C@@H]1CN(S(=O)(=O)c3ccc(C)cc3)C[C@]1(O)[C@@H](OC(=O)Nc1cccs1)C2	/	.	/	/	34	.
Fc1ccc(Nc2cncc(-c3ccsc3)c2)cc1Cl	/	/	/	/	94	.
CCOC(=O)[C@]12CCCCC/C=C\1N(CCc1ccc(Cl)cc1)C(=O)[C@H]2CC(=O)N1CCOCC1	/	/	/	/	.	/
O=C(NCc1ccco1)C1CCN(S(=O)(=O)c2ccccc2C(F)(F)F)CC1	/	.	/	/	31	.
CN1C(=O)c2cc(NC(=O)Nc3ccccc3)ccc2OC[C@H]2O[C@@H](CC(=O)NC3Cc4ccccc4C3)CC[C@@H]21	/	/	/	/	.	/
SMILES	BJeLR viability	MazF activator	SARS 3CLpro inh	DUSP3 inh	CCHF vOTU inh-1	CCHF vOTU inh-2
O=C(N(c1ccccc1)c1ccccc1)N(c1ccccc1)c1ccccc1	.	.	.	.	.	/
CCOC(=O)CC[C@@]1(C(=O)OCC)C[C@@H](CC(=O)N2CCN(C(=O)c3ccco3)CC2)C(=O)N2CCCC=C21	/	/	/	/	.	/
CCCCc1c(C)nc2ccccc2c1SCCC#N	.	.	.	.	.	/
O=C(/C=C/c1ccco1)Nc1cc(Cl)ccc1C(=O)O	.	.	.	.	.	/
CCN(CC(=O)c1c(N)n(C)c(=O)n(C)c1=O)c1cccc2ccccc12	.	.	.	.	82	.
Cc1ccc(S(=O)(=O)NN=C(c2ccccc2)c2cccs2)cc1	/	.	/	/	32	.
CCOc1ccc(S(=O)(=O)N2CCc3ccccc3C2)cc1	.	.	.	.	.	/
O=C(O)c1cc(O)c2c(c1)[C@H]([C@H]1c3cc(C(=O)O)cc(O)c3C(=O)c3c(O[C@@H]4O[C@H](CO)[C@@H](O)[C@H](O)[C@H]4O)cccc31)c1cccc(OC3O[C@H](CO)[C@@H](O)[C@H](O)[C@H]3O)c1C2=O (stereo partly drawn)	.	.	/	/	118	107
CC1Cc2nc(SCC(=O)NCc3ccco3)n(-c3ccccc3)c(=O)c2S1 (stereo not drawn)	.	.	.	.	29.5	.
Cc1cc(C(=O)Nc2cccc(S(=O)(=O)N3CCOCC3)c2)c2ccccc2n1	/	.	/	/	35.5	.
COc1ccccc1C=NNC(=O)CSc1nc2ccccc2n1Cc1ccc(Cl)cc1	/	/	/	/	.	/
COc1ccc(C)cc1S(=O)(=O)N(C)CC(=O)Nc1ccc2c(c1)OCO2	.	.	.	.	30.4	.
O=c1[nH]c(C2CCN(S(=O)(=O)c3ccccc3C(F)(F)F)CC2)nc2c1nnn2Cc1ccccc1	.	.	.	.	.	/
CCc1nnc(NS(=O)(=O)c2ccc(Nc3ccc([N+](=O)[O-])c4nonc34)cc2)s1	.	.	.	.	31	.
Oc1ccc2ccccc2c1C=NC12CN3CCN(CN(C3)C1)C2	.	.	.	.	72	73
CCOC(=O)[C@]12CCCCC/C=C\1N(Cc1ccc(OC)cc1)C(=O)[C@H]2CC(=O)N1CCC(c2ccccc2)CC1	/	/	/	/	.	/
Nc1cnn(Cc2ccccc2F)c1	.	.	.	.	34	.
CCC(C)(C)c1ccc(OCCCC[n+]2cccc(C)c2)c(C(C)(C)CC)c1	.	.	.	.	40	.
Cc1ccc(S(=O)(=O)NCCCNS(C)(=O)=O)cc1	.	.	.	.	.	/
CCCCCc1c(-c2ccccc2F)ncn1CCc1ccccc1OC	/	/	/	/	.	/
CCOc1ccc(-n2c(-c3ccccc3)c[n+]3c2CCCCC3)cc1	.	.	.	.	.	/
Cc1ccc(C(=O)NCC(=O)OCc2nc3sc(C)c(C)c3c(=O)[nH]2)cc1	/	/	/	/	.	/
CCC(C)(C)n1nnnc1C(c1ccncc1)N1CCN(c2cccc(OC)c2)CC1 (stereo not drawn)	.	.	.	.	.	/
CC(C)CN1C(=O)C[C@@]2(C(=O)N(C)c3ccc(NC(=O)C(C)(C)C)cc32)C1c1ccccc1 (stereo partly drawn)	/	/	/	/	.	/
CCOC(=O)[C@@]12CCCC3=C1N(CCC3)C(=O)[C@H]2CC(=O)N1CCSCC1	/	/	/	/	.	/
SMILES	BJeLR viability	MazF activator	SARS 3CLpro inh	DUSP3 inh	CCHF vOTU inh-1	CCHF vOTU inh-2
Cc1ccc2nc(-c3ccc(NC(=O)CSc4nnc(-c5cc(-c6ccc(F)cc6)n[nH]5)n4N)cc3)sc2c1	/	/	/	/	.	/
CCC12CCCN3CCc4c(n(c5ccccc45)C(O)(C(=O)OC)C1)C32 (stereo not drawn)	.	.	.	.	41.8	.
O=C(Cn1c(-c2cncs2)nc2ccccc21)N1CCCCC1	/	/	/	/	.	/
CCCCC[C@H](C)N1C[C@@H](COCc2ccccc2)Oc2cc(N3CCC[C@H]3C(N)=O)ccc2S1(=O)=O	/	/	/	/	35.4	.
O=C1OCC2=C1C(c1ccc3c(c1)OCO3)c1cc3c(cc1O2)OCO3 (stereo not drawn)	/	.	/	/	.	/
O=[N+]([O-])c1c(Nc2ccccn2)cc(Cl)c2nonc12	111.8	.	.	.	113.0	94.5
CCC(NC(=O)c1ccc2c(ccn2Cc2cccc(-c3ccc(C(=O)O)cc3)c2)c1)c1ccccc1 (stereo not drawn)	/	/	/	/	32	.
